Compound activity as filed in PubChem BioAssay.
SARS PLP yeast = qHTS of Yeast-based Assay for SARS-CoV PLP. S. cerevisiae expressing SARS-CoV PLpro, growth rescue. Potency, µM (highest dose often 32.9 µM), for inactives: at the highest dose activity, positive = growth rescue, actives largely listed as activators. hit rate 0.19% among 330,000; calls by dose curve; further: 0% is about no effect; nearly all actives have a fitted effect of over 55% in size
Sm TGR inh = qHTS Assay for the Inhibitors of Schistosoma Mansoni Peroxiredoxins | Schistosoma mansoni thioredoxin glutathione reductase (TGR), Q962Y6 | purified TGR, DTNB reduction, TNB absorbance 405 nm | Potency, µM (series often up to 114 µM), for the others: at the highest dose activity change, negative = inhibition, hits mostly inhibitors | hit rate 3% among 360,000; further: on the % scale 0 is the no-effect control and ±100 the full control effect; nearly all actives have a fitted effect of over 60% in size
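TGR 20 nM + NADPH 100 uM (dispensed conc.), cpd preinc 15 min RT; start with NADPH (500 uM addition) then DTNB (15 mM addition). Kinetic TNB absorbance, 405 nm filter. Four-parameter Hill fit across titration.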
Pf growth 96h = Primary qHTS for delayed death inhibitors of the malarial parasite plastid, 96 hour incubation; P. falciparum luciferase reporter growth, 96 h; hit rate 6.9% among 320,000; Potency, µM (highest dose often 28.7 µM), inactives show at the top dose activity change, negative = inhibition, hits mostly inhibitors; AID 504834, 2011; further: on the % scale 0 is the no-effect control and ±100 the full control effect
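Plates of compound plus infected erythrocytes (2% hematocrit, 0.05% parasitemia final) incubate 96 hours, 37 C, 5% CO2. Detection reagent added; reduced luminescence from the parasites' luciferase reporter flags inhibition.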
Pf growth 48h = Primary qHTS for delayed death inhibitors of the malarial parasite plastid, 48 hour incubation | P. falciparum luciferase growth in erythrocytes, 48 h | Potency, µM (top dose mostly 28.7 µM), without a hit: at the top dose activity change, negative = inhibition, actives largely listed as inhibitors | hit rate 5.9% among 310,000; further: on the % scale 0 is the no-effect control and ±100 the full control effect
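Luminescence readout; reporter = integrated firefly luciferase in P. falciparum. RBC culture at 2% hematocrit, 0.1% parasitemia final, 37 C/5% CO2; decreased signal taken as growth inhibition.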
* hit, by the source's call; ? = inconclusive; / = no result shown. An excerpt weighted towards active compounds, which were near 12% of everything screened. Unless noted, the call rests on the fitted dose curve; in most records, active means well fitted curve in the direction sought with a large enough effect; inconclusive means small, poorly fitted or top-dose-only effect, or another doubt; inactive means no such curve, though single readings can be large; an effect the other way counts as inactive or inconclusive. Potency means the concentration at half of the fitted maximal effect.

SMILES	SARS PLP yeast	Sm TGR inh	Pf growth 96h	Pf growth 48h
Cc1cc(C)nc(/N=C(\N)Nc2ccc(S(=O)(=O)O)cc2)n1	0%	65%	15%	6%
CC(C)(O)C#Cc1ccc(C(=O)N2CCN(c3ccc(Cl)cc3)CC2)cc1	3%	-23%	6.6µM*	9%
Cc1cc(-c2ccco2)n2c(nc3ccccc32)c1C#N	5%	50µM*	69%	12µM*
COc1ccc(OC)c(C(=O)Cn2c3[n+](c4ccc(C(F)(F)F)cc42)CCCCC3)c1	-1%	-6%	0.52µM*	?
C=C1CCC2C(C)(C)[C@H](O)CC[C@@]2(C)[C@@H]1COc1cc(=O)oc2ccccc12 (some centres not stated)	-6%	-8%	15µM*	?
Cc1ccc(OCCCn2ccnc2)c(Br)c1	/	3%	-18%	?
CCOC(=O)N1CCN(C(=O)CCCn2nnnc2CN2CCC(C)CC2)CC1	-5%	-35%	46%	-27%
O=C1c2oc3ccccc3c(=O)c2C(c2cccc(O)c2)N1CCCN1CCOCC1 (configuration not stated)	-7%	40µM*	-18%	/
CC(C)OCCCNc1ncnc2c1[nH]c1ccccc12	-3%	2%	?	5.9µM*
COc1ccc(S(=O)(=O)n2ccc(-c3cnc(-c4ccccc4)s3)n2)cc1	-2%	17%	?	?
Cc1ccc(S(=O)(=O)N(C)CC(=O)Nc2cc(C)ccn2)cc1	-5%	-4%	153%	92%
C=CCc1cc(OC)ccc1OCCN1CC(C)OC(C)C1 (configuration not stated)	-3%	1%	57%	-4%
O=C(NC1CCCCCC1)c1cc(S(=O)(=O)N2CCCCC2)ccc1N1CCOCC1	0%	4%	?	12µM*
O=C1CN(C(=O)CNCc2cccc(Cl)c2)c2ccccc2N1	0%	45µM*	-8%	-11%
Cc1ccc(/C=N/n2c(C3CCCCC3)n[nH]c2=S)s1	-2%	-7%	2.1µM*	?
C=CCC1(CC=C)CCCN1C(=O)CC1C(=O)NCCN1Cc1cccc(OC)c1 (configuration not stated)	0%	?	-20%	?
Oc1ccc(CN2CCCCC2)nc1-c1ccccc1	4%	-1%	?	0.52µM*
CCO[C@@H]1OC(C(=O)NCc2nc3ccccc3[nH]2)=C[C@H](c2ccc(C(F)(F)F)cc2)[C@H]1CCCO	0%	-19%	12µM*	?
Cc1ccc2cc(CN(CCN3CCOCC3)Cc3nnnn3Cc3ccco3)c(=O)[nH]c2c1C	11%	35µM*	?	-15%
COc1cc2c(cc1OC)C(c1ccccc1F)NCC2 (configuration not stated)	-4%	-23%	?	18%
COc1cccc(NC(=O)COC(=O)C2CC2)c1	-2%	/	/	/
Cc1ccc(N(CC(=O)Nc2ccccc2-c2ccccc2)S(=O)(=O)c2ccccc2)c(C)c1	-9%	1%	?	12µM*
CN1[C@@H]2CC[C@H]1CC(OC1c3ccccc3CCc3ccccc31)C2 (some centres not stated)	/	0%	?	4.7µM*
NC(=O)[C@@H]1CCCNc2c(I)cc([N+](=O)[O-])cc2C(=O)N[C@@H](CO)C(=O)N[C@@H](Cc2ccc(O)cc2)C(=O)N1	-8%	-7%	-2%	15%
CC(=O)NCC1CCCN(Cc2cn(-c3ccccc3)nc2-c2ccc3c(c2)OCO3)C1 (configuration not stated)	1%	-21%	13µM*	-30%
SMILES	SARS PLP yeast	Sm TGR inh	Pf growth 96h	Pf growth 48h
O=[N+]([O-])c1ccc(SCc2c(F)cccc2Cl)nc1	-2%	-2%	38%	70%
COc1cc2c(cc1OC)C(c1ccccc1[N+](=O)[O-])N(C(C)=O)CC2 (configuration not stated)	1%	0%	26%	?
CCCN1CCN(c2ncnc3sc(C(=O)Nc4ccc(C(C)C)cc4)c(C)c23)CC1	/	1%	/	/
COc1ccccc1/C=C/C(=O)OCC(=O)N1c2ccccc2CC1C (configuration not stated)	-3%	5%	-13%	-22%
CCOC(=O)c1c(NC(=O)CN2C(=O)NC(C)(c3ccc(Cl)cc3)C2=O)sc(C(=O)NC)c1C (configuration not stated)	8%	-14%	4.7µM*	8.3µM*
O=C(Cc1ccccc1)NC(C(=O)O)C(O)c1ccc([N+](=O)[O-])cc1 (configuration not stated)	-1%	-13%	10µM*	23%
COC(=O)CCCC1=CC2=CC(=O)C(C)(OC(=O)c3cccs3)C(=O)C2=CN1CCCCO (configuration not stated)	-1%	?	13µM*	?
COc1ccc(-n2nc(C(=O)NCCc3ccc(OC)c(OC)c3)c3c4ccccc4n(C)c3c2=O)cc1Cl	/	13%	/	/
CN(Cc1ccccc1)C(=O)[C@H]1CCC(=O)N1Cc1ccco1	3%	16µM*	/	-6%
Cc1c(C(Nc2ccccn2)c2ccc(Cl)cc2)c(=O)n(-c2ccccc2)n1C (configuration not stated)	/	-21%	/	-11%
Fc1ccc(CN2C3=NCCN3c3ccccc32)cc1	3%	7%	-12%	-9%
O=C1CCCc2c1cc(C(=O)NC1CCSC1=O)c(=O)n2-c1ccccc1 (configuration not stated)	10%	35µM*	128%	/
CCOC(=O)C1CCCN(c2c(NCCCN(CC)c3ccccc3)c(=O)c2=O)C1 (configuration not stated)	1%	0%	21%	?
COc1ccc(-n2c(=O)c(CCC(=O)N(C)Cc3ccccc3C)nc3ccccc32)cc1	0%	-14%	8.3µM*	10µM*
CCN1CCN(c2cc(C)c3cc(NC(=O)CCC(=O)Nc4ccc(OC)cc4OC)ccc3n2)CC1	1%	3%	?	13µM*
CCOC(=O)c1c(NC(C)=O)c2c3c(sc2n1Cc1nc(-c2ccccc2Cl)oc1C)CCCC3	/	-11%	/	/
CCOC(=O)NC(Nc1sc2c(c1C(=O)OC)CCN(C)C2)(C(F)(F)F)C(F)(F)F	-2%	-7%	6.6µM*	?
CC(NC(=O)CN1C(=O)NC2(CCCCCC2)C1=O)c1ccccc1 (configuration not stated)	1%	-1%	-28%	?
CCN(CC)S(=O)(=O)c1cccc(-n2c(O)c(C=Nc3ccccc3C(=O)O)c3ccccc3c2=O)c1	-1%	-6%	7.4µM*	13µM*
